This is part of a sample that, as a whole, favours compounds with a hit. Of some 83,000 tested, about 20% had one in any assay.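 Treatment: one concentration, 48 hours, 96-well format. Scoring: percent growth, with anything below 10 considered active.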 A number with no mark means an inactive call.
Test system: OVCAR-8 ovarian
Assay: NCI-60 one-dose screen, 48 h (100 = growth as untreated, 0 = no growth, -100 = all killed)
Conditions: 10 µM unless noted

Q: Which growth does the source give for `COc1ccc2c(c1)CC[C@@H]1[C@@H]2CC[C@]2(C)[C@@H](O)C(=O)C[C@@H]12` here?
A: 101%

Q: `C[C@@H]1CN(c2nc3c(cc2F)c(=O)c(C(=O)O)cn3C(C)(C)C)C[C@H](C)N1` was tested. Which growth did it give?
A: 94.8%

Q: With `NS(=O)(=O)c1ccc(-n2ncc3c(NC4CCCCC4)ncnc32)cc1` as the compound, how does the growth read?
A: 89.2%

Q: With `CCOC(=O)C1=CCC(n2cc(C)c(=O)[nH]c2=O)O1` (stereo not given) as the compound, how does the growth read?
A: 97.9%

Q: For `O=CNc1ccc2c(c1)Cc1cc([N+](=O)[O-])ccc1-2`, which growth is on record?
A: 41.3%

Q: How did the growth turn out when `CC(=O)[C@H]1CC[C@H]2[C@@H]3C[C@H](C)C4=CC(=O)CC[C@]4(C)[C@H]3C(=O)C[C@]12C` was run?
A: 101%

Q: With `Cc1ccc2nc(SCC(=O)Nc3ccc(-c4nc5ccccc5s4)c(Cl)c3)[nH]c2c1` as the compound, how does the growth read?
A: 110%

Q: How did the growth turn out when `Cc1ccc(C(=O)Cc2ccccc2)c(O)c1` was run?
A: 104%

Q: `ICCC(c1ccccc1)(c1ccccc1)c1ccccc1` was tested. Which growth did it give?
A: 70.8%

Q: Which growth does the source give for `c1ccc(CN=C(NCc2ccccc2)NCc2ccccc2)cc1` here?
A: 56.4%

Q: For `Oc1ccc(/C=N/Nc2nc3ccccc3s2)c(O)c1`, which growth is on record?
A: 26.6%

Q: How did the growth turn out when `O=C(CC(C(=O)c1ccccc1)N1CCN(Cc2ccccc2)CC1)c1ccccc1` (stereo not given) was run?
A: 90.7%

Q: With `CC(NC(N)=S)c1ccccc1` (stereo not given) as the compound, how does the growth read?
A: 106%

Q: Which growth does the source give for `C[C@]12CCC(=O)C=C1CC[C@H]1[C@@H]3C[C@@H](O)[C@](O)(C(=O)CO)[C@@]3(C)C[C@H](O)[C@@]12F` here?
A: 92.8%

Q: `O=C(Nc1ccc2c(c1)C(=O)c1ccccc1-2)c1ccccc1` was tested. Which growth did it give?
A: 37.8%

Reference: PubChem BioAssay (NCI)
